Compound activity as filed in PubChem.
A selection: hits, their analogues and other compounds. The true share with any hit is near 11%.
Gal4-VP16 FLuc: VP16 counterscreen qHTS for inhibitors of ROR gamma transcriptional activity; Drosophila S2 Gal4-VP16 UAS-luciferase, luminescence, 20 h; Potency, µM (doses to about 53.6 µM), without a hit: top-dose activity, negative = inhibition, actives largely listed as inhibitors; 310,000 tested, 3.5% active;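 further: Gal4-VP16 expression switched on by copper sulfate through the metallothionein promoter; potency means the concentration at half of the fitted maximal effect; on the % scale 0 is the no-effect control and ±100 the full control effect; nearly all actives have a fitted effect of over 50% in size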
IL-1B inflam inh: qHTS for Inhibitors of Inflammasome Signaling: IL-1-beta AlphaLISA Primary Screen; THP-1 LPS/ATP IL-1B secretion, AlphaLISA, 16 h; stronger effect = lower value; activity change, % at 57.5 µM; 360,000 tested, 4.7% active; in the data active means activity change below about -50%; inconclusive means mostly about -30% to -49%; further: on the % scale 0 is the no-effect control and ±100 the full control effect
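Secreted IL-1B measured by AlphaLISA bead assay after 16 h compound exposure of THP-1 cells; compounds (final up to 57.5 uM) added 1 h before LPS (250 ng/mL) and ATP (1.25 mM) stimulation; lower signal means less secretion.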
SW480 rereplic: A quantitative high throughput screen for small molecules that induce DNA re-replication in SW480 colon adenocarcinoma cells; SW480 DNA re-replication, Hoechst DNA content imaging, 48 h; AID 624297, 2012; Potency, µM (top dose mostly 46.1 µM), without a hit: at the highest dose re-replication activation, usual class: activators; 340,000 tested, 1.8% active; further: potency means the concentration at half of the fitted maximal effect; % of control where 0% means no effect; nearly all actives have a fitted effect of over 55% in size
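Treated cells incubate 48 hr (37 C, 5% CO2), are stained 40 min with Hoechst, and nuclear fluorescence is enumerated; a rise in nuclei with high DNA signal marks re-replication.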
MCF10A rerep: A quantitative high throughput screen for small molecules that induce DNA re-replication in MCF 10a normal breast cells | MCF 10A DNA re-replication, Hoechst nuclear intensity, 48 h | Potency, µM (highest dose often 46.1 µM), without a hit: at the highest dose activity, positive = re-replication, hits mostly activators | 350,000 tested, 2.9% active | AID 624296, 2012; further: potency means the concentration at half of the fitted maximal effect; % of control where 0% means no effect; nearly all actives have a fitted effect of over 50% in size
RORgamma inh: qHTS for inhibitors of ROR gamma transcriptional activity. Nuclear receptor ROR-gamma (Mus musculus), P51450. 310,000 tested, 5.4% active. Potency, µM (highest dose often 53.6 µM), for inactives: top-dose activity change, negative = inhibition, actives largely listed as inhibitors. Drosophila S2 Gal4-RORgamma UAS-luciferase reporter, 20 h; further: potency means the concentration at half of the fitted maximal effect; on the % scale 0 is the no-effect control and ±100 the full control effect; nearly all actives have a fitted effect of over 60% in size
Target sequence (P51450 whole entry, looked up, the tested form may be a part): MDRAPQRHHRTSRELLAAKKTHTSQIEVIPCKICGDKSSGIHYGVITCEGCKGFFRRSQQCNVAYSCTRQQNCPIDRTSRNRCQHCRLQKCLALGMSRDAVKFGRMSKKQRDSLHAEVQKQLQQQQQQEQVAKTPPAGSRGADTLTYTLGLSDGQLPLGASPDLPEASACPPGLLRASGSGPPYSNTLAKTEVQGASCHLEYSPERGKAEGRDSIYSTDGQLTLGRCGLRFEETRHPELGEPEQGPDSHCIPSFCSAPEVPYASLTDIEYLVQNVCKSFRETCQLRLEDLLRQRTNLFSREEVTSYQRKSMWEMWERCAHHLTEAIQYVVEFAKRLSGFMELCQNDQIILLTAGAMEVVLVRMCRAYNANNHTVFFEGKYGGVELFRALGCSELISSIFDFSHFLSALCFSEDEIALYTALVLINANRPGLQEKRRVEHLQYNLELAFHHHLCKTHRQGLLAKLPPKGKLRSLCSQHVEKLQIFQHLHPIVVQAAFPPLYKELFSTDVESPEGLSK
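In this cell-based reporter format, copper sulfate (700 uM final) drives Gal4–ROR gamma fusion expression from a metallothionein promoter in Drosophila Schneider cells; compounds preincubated 1 hr, reporter read after 20 hr at ambient temperature.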
The depositor's hits bear a star; [ ] = dose if it differs, or a comment. Unless noted, the call rests on the fitted dose curve; in most records, active means well fitted curve in the direction sought with a large enough effect; inconclusive means small, poorly fitted or top-dose-only effect, or another doubt; inactive means no such curve, though single readings can be large; an effect the other way counts as inactive or inconclusive.

Screening C[C@H](NC(=O)OC(C)(C)C)c1nnc(SCC(=O)Nc2cccc(Cl)c2)o1 returned Gal4-VP16 FLuc -9%, IL-1B inflam inh -1, SW480 rereplic -16%, MCF10A rerep 2% and RORgamma inh 6%.
For COC(=O)C1=CN(c2ccc(OC)cc2OC)C(N)=C(C#N)C1c1ccccc1F (stereo unspecified) the results were IL-1B inflam inh 64.
Screening NC(=O)c1ccccc1NC(=S)NC(=O)CCc1ccccc1 returned Gal4-VP16 FLuc 13%, IL-1B inflam inh 11, SW480 rereplic 3.3µM*, MCF10A rerep 5.8µM* and RORgamma inh inconclusive.
For COc1c(C)cc(C(O)c2ncc(-c3ccc(Cl)cc3)[nH]2)cc1C (stereo unspecified) the results were IL-1B inflam inh 12.
For Cc1nn(C)c(Cl)c1CN1CCCC(C(=O)Nc2cccc(-n3cccn3)c2)C1 (stereo unspecified) the results were Gal4-VP16 FLuc -2%, IL-1B inflam inh -9, SW480 rereplic -1%, MCF10A rerep 19% and RORgamma inh 0%.
Screening CC(=O)c1ccccc1NC(=O)c1ccc(N2CCCC2=O)cc1 returned IL-1B inflam inh inconclusive, SW480 rereplic inconclusive and MCF10A rerep 3%.
For COc1ccc(S(=O)(=O)N2CCCCCC2)cc1C(=O)OCC(=O)NC1CCS(=O)(=O)C1 (stereo unspecified) the results were IL-1B inflam inh 6, SW480 rereplic -7% and MCF10A rerep 3%.
`COc1ccc(CCNCC(=O)Nc2ccc(C)c(S(=O)(=O)N(C)C)c2)cc1` gave Gal4-VP16 FLuc -9%, IL-1B inflam inh -76*, SW480 rereplic 13%, MCF10A rerep 7% and RORgamma inh 12%.
Screening CC(C)CCNC(=O)COC(=O)/C=C/c1ccc2ccccc2n1 returned Gal4-VP16 FLuc -6%[10 µM], IL-1B inflam inh -59*, SW480 rereplic -10%, MCF10A rerep -1% and RORgamma inh 24%.
For COc1cccc(C(=O)C(=O)N2CCN(C(=O)OCc3ccccc3)CC2)c1 the results were IL-1B inflam inh -12.
COc1ccccc1CN1CCCC2(CCN(C(=O)c3cc(C(F)(F)F)cc(C(F)(F)F)c3)CC2)C1 was read as Gal4-VP16 FLuc -2% and RORgamma inh 5%.
`COc1cc2[nH]c(=S)n(Cc3ccccc3)c(=O)c2cc1OC` gave Gal4-VP16 FLuc 5µM*, IL-1B inflam inh -19, SW480 rereplic -4%, MCF10A rerep inconclusive and RORgamma inh 3.2µM*.
CC(C)c1nc(=S)c2ccccc2[nH]1 was read as Gal4-VP16 FLuc 10µM*, IL-1B inflam inh 13, SW480 rereplic -7%, MCF10A rerep 1% and RORgamma inh 5.6µM*.
Cn1cccc1/C=C1\SC(=Nc2cccc(O)c2)NC1=O was read as Gal4-VP16 FLuc inconclusive, IL-1B inflam inh 30, SW480 rereplic 60%, MCF10A rerep 9.2µM* and RORgamma inh 3.2µM*.
NS(=O)(=O)c1ccc(N2N=C(c3ccccc3)CC2c2cccc(Br)c2)cc1 (stereo unspecified) was read as IL-1B inflam inh -57*, SW480 rereplic 23µM* and MCF10A rerep 5.2µM*.
`COc1c(OC)c(O)c2c(=O)cc(-c3c(O)cccc3O)oc2c1OC` gave Gal4-VP16 FLuc 2%, IL-1B inflam inh -20, SW480 rereplic 11%, MCF10A rerep 1% and RORgamma inh inconclusive.
Screening CC(C)(C)c1ccc(O)c(/C=N\O)c1 returned Gal4-VP16 FLuc inconclusive, IL-1B inflam inh -9, SW480 rereplic 2%, MCF10A rerep 18% and RORgamma inh 11µM*.
